From PubChem BioAssay AID618 (Sanford-Burnham Center for Chemical Genomics, 2007) come the findings set out here.

Hit rate of the full screen: of about 87,000 compounds, about 540 (0.62%) were called active. The rule behind the calls is not given here. For the sample, actives were picked, then their nearest neighbours and some compounds at random. Entries with a potency or affinity are not part of this list.

The nature of the test: MT1-MMP gene expression reporter suppression – cell-based, luciferase reporter, luminescence (AID 618).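 Note: actives suppress MT1-MMP promoter-driven transcription so potencies describe inhibitors.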 Particulars: MT1-MMP promoter luciferase reporter cells. For orientation: Reporter assays use an easily measured gene product as a stand-in for the process of interest.
Take `Cn1c(SCC(=O)N2CCOCC2)nc(O)cc1=O`: the outcome was inactive.

With `CCOC(=O)CCSc1nc(C)c2cc(C)c(C)cc2n1`, the compound was classed as inactive.

Take `COc1ccc2c(c1)CC/C(=C\Nc1ccc3c(c1)OCO3)C2=O`: the result was inactive.

Take `O=C1CS/C(=C/C(=O)c2ccccc2)N1`: the result was inactive.

Regarding `COc1cc(C(=O)N2CCN(C(=O)c3ccccc3)CC2)cc(OC)c1OC`, the call was inactive.

As to `COc1ccccc1OCC(=O)Nc1nc(-c2ccc(S(=O)(=O)N3CCOCC3)cc2)cs1`, the result was inactive.

As to `CC(C)N(Cc1nc(-c2ccc(Cl)cc2)no1)C(=O)CN(C)S(=O)(=O)c1ccc(Cl)cc1`, the outcome was inactive.

In the case of `CN=Cc1c(NC)nc2c(C)cccn2c1=O`, the result was inactive.

Turning to `COc1ccc(CSc2nnc(C)n2N)cc1`, the result was inactive.

With `COc1ccc2nc(NC(=O)c3cc(C)oc3C)sc2c1`, the compound was called inactive.

As to `COc1ccc(Cn2c3nc4ccccc4nc3c3c(=O)n(Cc4ccco4)c(C)nc32)cc1`, the call was inactive.

As for `Cc1ccc(CC2CC(=O)N(c3cc(C)on3)C2=O)cc1` (stereo not drawn), the call was inactive.

For the compound `CC(=O)N=c1sc2ccccc2n1C`, the result was inactive.

Turning to `Cc1ccc(-c2nc(NC(=O)CSc3nnc(C)s3)ns2)cc1`, the compound was classed as inactive.

On to `COc1cc(N2CCCC2)c(OC)cc1/C=c1/sc2nc3ccccc3n2c1=O`, for which the call was inactive.

Consider `CC(C)(/C=N/O)/[N+]([O-])=C/c1ccco1`, for which the outcome was inactive.

Turning to `COc1ccccc1NC(=O)COc1ccc(CO)cc1Cl`, the compound was called inactive.

For the compound `CCOc1cc(/C=N/n2cnnc2)cc(Br)c1O`, the compound was classed as inactive.

As to `COc1ccccc1N1CCN(c2ncnc3c2oc2ccccc23)CC1`, the compound was classed as inactive.

Regarding `c1ccc(Sc2ncnc3c2oc2ccccc23)cc1`, the outcome was inactive.

Regarding `O=C(Nc1ccc(F)cc1)c1ccccc1F`, the result was inactive.

For the compound `Nc1ccc2nn(-c3cccc4ccccc34)nc2c1`, the compound was classed as inactive.

On to `O=C(Nc1ccon1)c1cc2c(s1)CCCCCC2`, for which the compound was classed as inactive.

As for `COc1ccccc1-c1cc(C(F)(F)F)nc(S(=O)(=O)CCCC(=O)N2CCCCC2C)n1` (stereo not drawn), the compound was called inactive.

Take `Cc1cccc(N2CCN(C(=O)c3cc4c(=O)n(C)c5ccccc5c4n3C)CC2)c1C`: the compound was called inactive.

Take `O=C(Cn1nc(C(=O)O)c2ccccc2c1=O)NCCC1=CCCCC1`: the result was inactive.

For the compound `O=S(=O)(c1ccc(S(=O)(=O)N2CCCC2)cc1)N1CCCCCC1`, the result was inactive.

With `Clc1ccc(-n2ncc3c(N4CCCC4)ncnc32)cc1`, the compound was called inactive.

As for `CCOC(=O)c1c(NC(=O)Cc2cccs2)sc2c1CCCC2`, the outcome was inactive.

`CC[C@]1(O)CC2CN(CCc3c([nH]c4ccccc34)[C@@](C(=O)OC)(c3cc4c(cc3OC)N(C=O)[C@H]3[C@@](O)(C(=O)OC)[C@H](OC(C)=O)[C@]5(CC)C=CCN6CC[C@]43[C@@H]65)C2)C1` (stereo partly drawn): the compound was classed as active.

In the case of `c1ccc(N2CCN(c3nc4cc5c(cc4s3)OCO5)CC2)cc1`, the compound was classed as inactive.

For the compound `Clc1ccc(-c2nnc(NC3=NCCCCC3)o2)cc1`, the compound was called active.

As to `O=C(NCCCN=C1NS(=O)(=O)c2ccccc21)c1ccco1`, the call was inactive.
